Measured values as given in the supplement of paper PMC10849652.
The full data set covers some 7,900 targets. This sample favours those with a hit. About 0.6% of all pairs of compound and target were hits.

Tests used:
Test in all cases: log2 fold change, soluble protein after heating vs DMSO (PISA); higher = thermal stabilisation; K562 cells, 10 uM, 30 min; active = over 0.2 and 3.5 SD of the protein, either way, in both replicates (recomputed)
bafetinib = compound: Cc1ccc(NC(=O)c2ccc(CN3CC[C@H](N(C)C)C3)c(C(F)(F)F)c2)cc1Nc1nccc(-c2cncnc2)n1 [bafetinib]
In short: (§1)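 Quantification of soluble protein used TMTpro 16plex LC-MS/MS, with channel sums equalised. Samples were the supernatant after 21,000xg for 90 min of pooled aliquots from K562 cells (2×10^6 cells/mL) treated with 10 μM compound for 30 min, heated for 3 min over 48°C-58°C, and extracted in PBS with 0.5% NP-40 at 4°C. Values, from duplicates, describe thermal stability against control samples on a log2 fold-change scale.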

[1] = compound: Cc1cccc(CC(=O)N2CCc3c2ccc(-c2cn(C)c4ncnc(N)c24)c3F)n1
In short: as §1

nilotinib = compound: Cc1cn(-c2cc(NC(=O)c3ccc(C)c(Nc4nccc(-c5cccnc5)n4)c3)cc(C(F)(F)F)c2)cn1 [nilotinib]
In short: as §1

[2] = compound: Cc1nc(Nc2n[nH]c3c2CN(C(=O)N[C@H](CN(C)C)c2ccccc2)C3(C)C)c2sccc2n1
In short: as §1

dasatinib = compound: Cc1nc(Nc2ncc(C(=O)Nc3c(C)cccc3Cl)s2)cc(N2CCN(CCO)CC2)n1 [dasatinib]
In short: as §1

[3] = compound: Cc1ncc(-c2ccnc(Nc3ccc(S(C)(=O)=O)cc3)n2)n1C(C)C
In short: as §1

[4] = compound: Cn1cc(-c2ccc3c(c2)CCN3C(=O)Cc2cccc(C(F)(F)F)c2)c2c(N)ncnc21
In short: as §1

[5] = compound: Cn1cc(-c2ccc3nnc(C(F)(F)c4ccc5ncccc5c4)n3n2)cn1
In short: as §1

tipifarnib = compound: Cn1cncc1[C@@](N)(c1ccc(Cl)cc1)c1ccc2c(c1)c(-c1cccc(Cl)c1)cc(=O)n2C [tipifarnib]
In short: as §1

mubritinib = compound: FC(F)(F)c1ccc(/C=C/c2nc(COc3ccc(CCCCn4ccnn4)cc3)co2)cc1 [mubritinib]
In short: as §1

[6] = compound: NC(=O)Nc1cc(-c2cccc(F)c2)sc1C(=O)N[C@H]1CCCNC1
In short: as §1

[7] = compound: NC(=O)c1cnc(N[C@@H]2CCCC[C@@H]2N)nc1Nc1cccc(-n2nccn2)c1
In short: as §1

[8] = compound: NC1(c2ccc(-c3nc4ccn5c(=O)[nH]nc5c4cc3-c3ccccc3)cc2)CCC1
In short: as §1

[9] = compound: NCC(=O)Nc1ccc(-n2nc(C(F)(F)F)cc2-c2ccc3c(ccc4ccccc43)c2)cc1
In short: as §1

entinostat = compound: Nc1ccccc1NC(=O)c1ccc(CNC(=O)OCc2cccnc2)cc1 [entinostat]
In short: as §1

vorinostat = compound: O=C(CCCCCCC(=O)Nc1ccccc1)NO [vorinostat]
In short: as §1

citarinostat = compound: O=C(CCCCCCNC(=O)c1cnc(N(c2ccccc2)c2ccccc2Cl)nc1)NO [citarinostat]
In short: as §1

silmitasertib = compound: O=C(O)c1ccc2c(c1)nc(Nc1cccc(Cl)c1)c1ccncc12 [silmitasertib]
In short: as §1

[10] = compound: O=C1NC(=O)C(c2cnc3ccccn23)=C1c1cn2c3c(cc(F)cc13)CN(C(=O)N1CCCCC1)CC2
In short: as §1

[11] = compound: c1cc(OCCN2CCCCC2)cc(-c2n[nH]c3ccc(-c4nnc[nH]4)cc23)c1
In short: as §1

Measured: log2 fold change

PLSCR1 (UniProt O15162)
UniProt O15162, sequence (O15162 whole entry, looked up): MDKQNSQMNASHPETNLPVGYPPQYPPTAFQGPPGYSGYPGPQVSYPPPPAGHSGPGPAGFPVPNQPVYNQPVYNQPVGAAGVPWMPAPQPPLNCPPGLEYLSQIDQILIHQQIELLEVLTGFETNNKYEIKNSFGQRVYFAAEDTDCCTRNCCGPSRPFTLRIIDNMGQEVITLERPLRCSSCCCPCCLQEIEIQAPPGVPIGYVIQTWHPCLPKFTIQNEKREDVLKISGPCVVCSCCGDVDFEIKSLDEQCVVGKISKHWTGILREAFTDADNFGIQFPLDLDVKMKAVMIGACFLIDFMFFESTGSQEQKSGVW
inactive: bafetinib 0.011 | [1] 0.002 | nilotinib -0.004 | [2] -0.022 | dasatinib 0.052 | [3] -0.032 | [4] 0.024 | [5] 0.048 | tipifarnib 0.036 | mubritinib 0.148 | [6] -0.092 | [7] -0.005 | [8] -0.111 | [9] -0.068 | entinostat -0.212 | vorinostat -0.082 | citarinostat 0.05 | silmitasertib 0.022 | [10] -0.081 | [11] -0.096

PDCD6IP (UniProt Q8WUM4)
UniProt Q8WUM4, sequence (Q8WUM4 whole entry, looked up): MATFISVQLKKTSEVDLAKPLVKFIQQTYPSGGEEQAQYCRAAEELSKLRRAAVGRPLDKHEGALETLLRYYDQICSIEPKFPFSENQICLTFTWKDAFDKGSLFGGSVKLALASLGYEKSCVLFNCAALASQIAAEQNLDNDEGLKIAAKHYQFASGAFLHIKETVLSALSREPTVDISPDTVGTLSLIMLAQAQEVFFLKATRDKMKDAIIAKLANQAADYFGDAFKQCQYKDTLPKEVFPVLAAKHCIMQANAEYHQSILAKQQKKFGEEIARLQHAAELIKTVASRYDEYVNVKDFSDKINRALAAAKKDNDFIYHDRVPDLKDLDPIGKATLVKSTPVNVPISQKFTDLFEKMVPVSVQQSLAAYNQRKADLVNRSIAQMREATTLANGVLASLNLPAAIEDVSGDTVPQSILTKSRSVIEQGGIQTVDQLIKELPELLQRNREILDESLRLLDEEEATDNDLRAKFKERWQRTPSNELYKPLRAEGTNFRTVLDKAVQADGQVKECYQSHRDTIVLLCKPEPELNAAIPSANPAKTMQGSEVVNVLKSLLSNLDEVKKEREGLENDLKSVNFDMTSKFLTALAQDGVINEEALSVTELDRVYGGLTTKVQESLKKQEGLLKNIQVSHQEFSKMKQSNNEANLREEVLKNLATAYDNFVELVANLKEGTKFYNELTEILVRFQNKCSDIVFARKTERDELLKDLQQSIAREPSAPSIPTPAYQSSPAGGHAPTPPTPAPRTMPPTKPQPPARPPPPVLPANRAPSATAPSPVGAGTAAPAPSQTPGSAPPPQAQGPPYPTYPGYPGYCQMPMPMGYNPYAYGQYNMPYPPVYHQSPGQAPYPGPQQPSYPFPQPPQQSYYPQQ
inactive: bafetinib 0.042 | [1] 0.157 | nilotinib -0.116 | [2] -0.205 | dasatinib -0.283 | [3] 0.069 | [4] 0.016 | [5] 0.068 | tipifarnib -0.221 | mubritinib 0.105 | [6] -0.055 | [7] -0.1 | [8] -0.186 | [9] -0.103 | entinostat 0.149 | vorinostat 0.186 | citarinostat 0.113 | silmitasertib 0.094 | [10] -0.009 | [11] 0

PRCP (UniProt P42785)
UniProt P42785, sequence (P42785 whole entry, looked up): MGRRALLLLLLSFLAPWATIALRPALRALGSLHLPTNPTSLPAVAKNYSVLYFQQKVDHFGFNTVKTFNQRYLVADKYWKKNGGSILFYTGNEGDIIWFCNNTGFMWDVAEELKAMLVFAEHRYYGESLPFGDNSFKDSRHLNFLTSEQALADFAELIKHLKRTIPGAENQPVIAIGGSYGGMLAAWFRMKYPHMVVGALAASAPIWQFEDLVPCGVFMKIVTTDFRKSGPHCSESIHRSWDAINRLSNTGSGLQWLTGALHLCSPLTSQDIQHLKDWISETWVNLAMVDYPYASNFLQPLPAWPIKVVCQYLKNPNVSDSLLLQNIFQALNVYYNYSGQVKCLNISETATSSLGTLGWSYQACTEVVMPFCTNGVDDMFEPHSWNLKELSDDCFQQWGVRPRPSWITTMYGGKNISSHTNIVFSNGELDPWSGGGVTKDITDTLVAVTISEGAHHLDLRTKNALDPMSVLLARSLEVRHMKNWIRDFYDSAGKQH
inactive: bafetinib -0.209 | [1] -0.018 | nilotinib 0.011 | [2] 0.009 | dasatinib -0.021 | [3] -0.009 | [4] 0.02 | [5] 0.008 | tipifarnib 0.055 | mubritinib 0.057 | [6] 0.013 | [7] 0.005 | [8] -0.106 | [9] 0.008 | entinostat 0.035 | vorinostat 0.005 | citarinostat 0.028 | silmitasertib 0 | [10] -0.014 | [11] 0.044

PRMT7 (UniProt Q9NVM4)
UniProt Q9NVM4, sequence (Q9NVM4 whole entry, looked up): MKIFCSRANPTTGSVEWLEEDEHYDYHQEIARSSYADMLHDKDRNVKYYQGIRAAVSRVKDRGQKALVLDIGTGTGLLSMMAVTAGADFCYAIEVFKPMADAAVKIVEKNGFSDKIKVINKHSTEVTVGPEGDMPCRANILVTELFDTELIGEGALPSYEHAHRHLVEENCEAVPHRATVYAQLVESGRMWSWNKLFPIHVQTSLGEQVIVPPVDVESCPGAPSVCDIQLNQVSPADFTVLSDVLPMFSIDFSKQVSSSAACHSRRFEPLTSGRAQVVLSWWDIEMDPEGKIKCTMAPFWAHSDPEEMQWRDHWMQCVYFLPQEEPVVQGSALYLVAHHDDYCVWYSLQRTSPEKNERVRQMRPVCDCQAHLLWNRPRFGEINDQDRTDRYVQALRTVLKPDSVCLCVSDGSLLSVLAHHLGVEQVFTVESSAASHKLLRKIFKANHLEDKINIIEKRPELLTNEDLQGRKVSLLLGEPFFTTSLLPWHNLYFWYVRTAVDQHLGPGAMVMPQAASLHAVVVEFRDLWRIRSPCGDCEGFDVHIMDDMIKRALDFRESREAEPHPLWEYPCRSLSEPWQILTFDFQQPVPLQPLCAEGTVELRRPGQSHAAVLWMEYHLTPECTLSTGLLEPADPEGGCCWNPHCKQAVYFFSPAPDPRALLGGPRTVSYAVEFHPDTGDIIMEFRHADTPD
inactive: bafetinib -0.114 | [1] -0.086 | nilotinib -0.002 | [2] -0.047 | dasatinib -0.213 | [3] -0.01 | [4] -0.038 | [5] 0.124 | tipifarnib -0.116 | mubritinib 0.092 | [6] 0.034 | [7] -0.093 | [8] -0.165 | [9] -0.021 | entinostat 0.026 | vorinostat -0.023 | citarinostat -0.032 | silmitasertib 0.067 | [10] -0.103 | [11] -0.05

PSMD1 (UniProt Q99460)
UniProt Q99460, sequence (Q99460 whole entry, looked up): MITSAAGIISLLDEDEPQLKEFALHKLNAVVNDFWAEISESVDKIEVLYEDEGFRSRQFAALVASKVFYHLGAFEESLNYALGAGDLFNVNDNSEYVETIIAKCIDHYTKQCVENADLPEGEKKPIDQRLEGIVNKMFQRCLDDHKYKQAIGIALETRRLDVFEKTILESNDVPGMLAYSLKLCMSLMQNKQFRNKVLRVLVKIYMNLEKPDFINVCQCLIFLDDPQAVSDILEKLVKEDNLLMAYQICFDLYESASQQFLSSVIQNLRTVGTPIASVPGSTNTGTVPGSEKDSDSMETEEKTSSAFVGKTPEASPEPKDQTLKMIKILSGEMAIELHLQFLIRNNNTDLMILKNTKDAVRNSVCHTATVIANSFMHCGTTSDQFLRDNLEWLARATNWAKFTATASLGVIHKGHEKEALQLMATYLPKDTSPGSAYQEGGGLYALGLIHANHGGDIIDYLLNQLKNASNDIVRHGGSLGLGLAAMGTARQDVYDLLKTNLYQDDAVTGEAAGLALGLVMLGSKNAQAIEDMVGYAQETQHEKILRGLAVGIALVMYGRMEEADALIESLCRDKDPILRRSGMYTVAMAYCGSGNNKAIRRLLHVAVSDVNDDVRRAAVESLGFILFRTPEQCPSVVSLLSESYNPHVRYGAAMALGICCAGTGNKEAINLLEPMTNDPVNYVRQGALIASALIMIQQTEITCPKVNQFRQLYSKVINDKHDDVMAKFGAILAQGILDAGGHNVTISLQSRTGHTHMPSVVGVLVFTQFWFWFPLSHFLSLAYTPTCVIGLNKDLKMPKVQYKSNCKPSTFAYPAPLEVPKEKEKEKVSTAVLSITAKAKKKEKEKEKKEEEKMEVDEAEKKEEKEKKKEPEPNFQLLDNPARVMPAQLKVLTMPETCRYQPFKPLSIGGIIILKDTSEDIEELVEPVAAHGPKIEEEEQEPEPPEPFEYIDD
inactive: bafetinib 0.16 | [1] 0.037 | nilotinib 0.006 | [2] 0.041 | dasatinib 0.065 | [3] -0.017 | [4] -0.102 | [5] 0.019 | tipifarnib 0.068 | mubritinib -0.019 | [6] 0.086 | [7] 0.007 | [8] -0.013 | [9] 0.068 | entinostat 0.006 | vorinostat 0.013 | citarinostat 0.014 | silmitasertib -0.019 | [10] 0.094 | [11] -0.057

PPP2R5E (UniProt Q16537)
UniProt Q16537, sequence (Q16537 whole entry, looked up): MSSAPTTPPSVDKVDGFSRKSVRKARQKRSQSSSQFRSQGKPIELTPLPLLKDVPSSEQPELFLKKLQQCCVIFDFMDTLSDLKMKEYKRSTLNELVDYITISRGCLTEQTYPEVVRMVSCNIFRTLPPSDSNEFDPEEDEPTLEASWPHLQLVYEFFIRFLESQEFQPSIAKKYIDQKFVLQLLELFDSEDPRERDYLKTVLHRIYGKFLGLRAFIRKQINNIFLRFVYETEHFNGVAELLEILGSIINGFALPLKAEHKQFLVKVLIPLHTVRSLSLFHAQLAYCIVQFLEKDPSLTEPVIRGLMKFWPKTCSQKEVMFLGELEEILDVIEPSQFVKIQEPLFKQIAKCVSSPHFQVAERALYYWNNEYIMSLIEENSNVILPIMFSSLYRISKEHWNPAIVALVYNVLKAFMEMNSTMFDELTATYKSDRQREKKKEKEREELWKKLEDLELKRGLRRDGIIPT
inactive: bafetinib -0.023 | [1] -0.058 | nilotinib -0.11 | [2] 0.057 | dasatinib -0.074 | [3] -0.059 | [4] -0.049 | [5] -0.037 | tipifarnib -0.159 | mubritinib 0.018 | [6] 0.015 | [7] -0.039 | [8] -0.078 | [9] -0.09 | entinostat -0.021 | vorinostat 0.118 | citarinostat 0.058 | silmitasertib -0.014 | [10] -0.016 | [11] 0.163

PYGL (UniProt P06737)
UniProt P06737, sequence (P06737 whole entry, looked up): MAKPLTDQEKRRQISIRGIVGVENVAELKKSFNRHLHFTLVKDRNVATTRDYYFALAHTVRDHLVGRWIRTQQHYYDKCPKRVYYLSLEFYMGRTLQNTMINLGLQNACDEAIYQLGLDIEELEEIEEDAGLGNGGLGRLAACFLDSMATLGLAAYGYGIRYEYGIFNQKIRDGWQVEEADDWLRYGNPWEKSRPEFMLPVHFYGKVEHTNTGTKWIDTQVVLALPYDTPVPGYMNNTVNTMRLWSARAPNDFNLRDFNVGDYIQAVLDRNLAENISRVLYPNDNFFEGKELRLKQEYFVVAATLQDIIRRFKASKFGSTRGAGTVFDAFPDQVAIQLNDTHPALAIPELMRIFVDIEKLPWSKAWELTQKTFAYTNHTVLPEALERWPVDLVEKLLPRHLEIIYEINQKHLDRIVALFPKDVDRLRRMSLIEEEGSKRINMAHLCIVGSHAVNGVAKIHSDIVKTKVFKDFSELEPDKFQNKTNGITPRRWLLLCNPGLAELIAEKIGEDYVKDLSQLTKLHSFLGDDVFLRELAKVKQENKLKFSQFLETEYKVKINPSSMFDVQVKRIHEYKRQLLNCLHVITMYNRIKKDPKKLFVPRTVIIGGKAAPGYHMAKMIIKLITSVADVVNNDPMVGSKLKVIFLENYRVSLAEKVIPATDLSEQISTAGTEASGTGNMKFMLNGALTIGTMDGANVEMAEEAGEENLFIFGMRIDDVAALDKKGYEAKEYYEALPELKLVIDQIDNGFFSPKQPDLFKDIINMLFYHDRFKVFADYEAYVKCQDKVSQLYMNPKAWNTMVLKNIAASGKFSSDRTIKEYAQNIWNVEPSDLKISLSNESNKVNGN
inactive: bafetinib -0.218 | [1] 0.006 | nilotinib -0.202 | [2] 0.036 | dasatinib -0.027 | [3] -0.035 | [4] 0.001 | [5] -0.005 | tipifarnib 0.016 | mubritinib 0.052 | [6] 0.135 | [7] 0.012 | [8] -0.023 | [9] 0.016 | entinostat 0.028 | vorinostat 0.01 | citarinostat 0.039 | silmitasertib 0.034 | [10] -0.043 | [11] -0.041
